# Columns and labels:
# Type in all cases: functional
# [1] = system: Plasmodium falciparum; assay: GSK_TCMDC: Inhibition of Plasmodium falciparum 3D7 in whole red blood cells, using parasite LDH activity as an index of growth. Test compounds present at 2uM
# [2] = system: Plasmodium falciparum; assay: GSK_TCMDC: Inhibition of Plasmodium falciparum Dd2 in whole red blood cells, using parasite LDH activity as an index of growth. Test compounds present at 2uM
# [3] = system: HepG2; assay: GSK_TCMDC: Percent inhibition of human HepG2 cell line. Test compounds present at 10uM.
compound,measurement,setting,value
COc1ccc(-c2cccc(NC(=O)c3ccc(C#N)cc3)c2)cc1CN1CCN(C)CC1.O=C(O)C(F)(F)F,Inhibition,[1],93%
same,Inhibition,[2],2%
same,Inhibition,[3],24%
Cc1cccc(/C=C/C(=O)NC2CCC(N3CCC(c4ccccc4C)CC3)CC2)c1 (stereo unspecified),Inhibition,[1],92%
same,Inhibition,[2],20%
same,Inhibition,[3],67%
CCCCCCN1CCC(NCc2cccc([N+](=O)[O-])c2)CC1.O=C(O)C(F)(F)F,Inhibition,[1],100%
same,Inhibition,[2],16%
same,Inhibition,[3],0%
CS(=O)(=O)O.Nc1nc(NCC2CCC(CNS(=O)(=O)c3cccc4ccccc34)CC2)nc2ccccc12 (stereo unspecified),Inhibition,[1],97%
same,Inhibition,[2],42%
same,Inhibition,[3],9%
O=C(Nc1cccc(C(F)(F)F)c1)c1cccc(S(=O)(=O)NCC2CCCN(CC3CCCCC3)C2)c1.O=C(O)C(F)(F)F (stereo unspecified),Inhibition,[1],99%
same,Inhibition,[2],11%
same,Inhibition,[3],17%
C[C@@H](Nc1nc(NCc2ccccc2)c2sccc2n1)c1ccccc1,Inhibition,[1],91%
same,Inhibition,[2],75%
same,Inhibition,[3],31%
CCOC(=O)[C@H](Cc1cc([N+](=O)[O-])c(Oc2ccc(OC)c(Cc3ccc(OC)c(C(C)C)c3)c2)c([N+](=O)[O-])c1)NC(=O)C(F)(F)F,Inhibition,[1],94%
same,Inhibition,[2],0%
same,Inhibition,[3],5%
